# Results taken from PubChem BioAssay AID1508647 (National Center for Advancing Translational Sciences (NCATS), 2021).
# Some of the results follow. Records with an inconclusive call do not appear. Activity calls are given as the source filed them. The call rests on the fitted dose curve; in most records, active means well fitted inhibition curve with a large enough effect; inconclusive means small, poorly fitted or top-dose-only effect, or another doubt; inactive means no such curve, though single readings can be large or run the other way.
# Target: Peripheral myelin protein 22 (Rattus norvegicus) (UniProt P25094)
# Experiment: Cell-based HiBiT reporter assay to measure PMP22 protein expression in S16 Pmp22-HiBiT cells - Confirmatory screen
# Conditions: S16 Schwann cells Pmp22-HiBiT, luminescence, 48 h; series mostly up to 27.9 µM
# Excerpt: Assay Provider: Jim Inglese Ph.D. National Center for Advancing Translational Science, National Institutes of Health, Rockville, MD CMT is a heterogeneous group of neurological disorders that affect approximately 1 in 2,500 people. In particular, the most common form of CMT, CMT1A is genetically linked to the duplication of the PMP22 gene which leads to Schwann cell overexpression, thus manifesting itself as a typical case of dose-sensitive diseases. […] We can further discriminate the effect of all transcriptionally active molecules on PMP22 translation or stability with an assay that incorporates a short NLuc peptide (HiBiT) at the C-terminus of expressed PMP22 (S16(f8) PMP22-HiBiT) allowing alpha complementation and luminescence detection of membrane-associated PMP22 protein. […] Miniaturization of these assays to 1536-well plate format for quantitative high throughput screening (qHTS) yielded rich data sets immediately from the qHTS assay (S16(c9) Pmp22-F2sN), when compared with data from a cell viability assay (Cell TiterGlo) to identify compounds that decreased the output signals through cellular toxicity to streamline the selection process of actives for subsequent characterization using the HiBiT assay (S16(f8) PMP22-HiBiT). […]
# Peripheral myelin protein 22 (Rattus norvegicus), sequence (P25094 whole entry, looked up): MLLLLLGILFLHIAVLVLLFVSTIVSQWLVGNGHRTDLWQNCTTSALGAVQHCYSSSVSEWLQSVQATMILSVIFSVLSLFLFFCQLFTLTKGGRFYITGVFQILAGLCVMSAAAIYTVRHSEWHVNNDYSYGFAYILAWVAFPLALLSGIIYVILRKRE
row,Structure (SMILES),outcome
1,Cc1ccc(NC(=O)c2nc(S(=O)(=O)Cc3cccc(C)c3)ncc2Cl)cc1,inactive
